This passage reports fractional viability results from the supplement of paper PMC5919970.

Counter-ions that a name gives are not always drawn. The full ranking holds about 2,000 compounds; the median of “fractional viability relative to vehicle” is about 0.92, and the lowest 2% start at about 0.11. Shown is part of a subset that was picked to be rich in the lowest values.

In the assay the test system is TYKNU. The experiment in a line: fractional viability relative to vehicle; TYKNU is a high-grade serous ovarian cancer line; higher = less growth inhibition. As to conditions: 72 h, genotype: OPA1 knockout (sgOPA1 #2). Put shortly:
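TYKNU control cells or lentiCRISPRv2 knockout derivatives were seeded at 500 cells per well into drug-stamped 384-well plates holding a ~2100-compound library at 2 or 10 μM, in duplicate. Cells were grown at 37 °C in 5% CO2 in RPMI 1640 with 10% FBS, and drug treatment lasted 72 h. Viability was read by Cell Titer Glo luminescence. Duplicate treatment wells were averaged and normalised to duplicate control wells from the same plate position.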

For the compound `O=C(O)c1ccccc1C(=O)Nc1ccc(-c2ccccc2)cc1` [Kartogenin], the fractional viability is, setting by setting: (2uM) 0.838; (10uM) 0.747.
For `C=CC(=O)Nc1cc(Nc2nccc(-c3c[nH]c4ccccc34)n2)c(OC)cc1N(C)CCN(C)C`, the fractional viability was found to be 0.542 (2uM) and 0.0815 (10uM).
`COCC[n+]1c2c(n(Cc3cnccn3)c1C)C(=O)c1ccccc1C2=O` [YM155 (Sepantronium Bromide)]: the fractional viability runs as follows: (2uM) 0.06; (10uM) 0.0555.
As to `CCCCC(C=O)NC(=O)C(CC(C)C)NC(=O)C(CC(C)C)NC(C)=O` (stereo not given), the fractional viability reads like this: (2uM) 0.8; (10uM) 0.939.
For the compound `CC1(C)CCC2=C(O1)c1ccccc1C(=O)C2=O` [Beta-Lapachone], the fractional viability was found to be 0.202 (2uM) and 0.0483 (10uM).
The like results for `NC(=O)c1cnc2[nH]ccc2c1N[C@@H]1[C@@H]2CC3C[C@H]1C[C@@](O)(C3)C2` were, in that order, 0.989 and 1.
The corresponding values for `C[C@@]1(c2cc(-c3cncnc3)c(F)cc2F)CCSC(N)=N1` are 1.12 and 0.948.
For `Cc1ccc(NC(=O)Nc2cc(C(F)(F)F)ccc2F)cc1Nc1ccc2c(c1)NC(=O)/C2=C\c1ccc[nH]1`, the fractional viability worked out at 0.83 (2uM) and 0.932 (10uM).
The corresponding values for `Cc1noc(C)c1-c1ccc(-c2cc(C(N)=O)c(NC(N)=O)s2)c(O[C@H]2CCNC2)c1` are 0.847 and 0.778.
The corresponding values for `OCCn1cc(-c2ccc3c(c2)CC/C3=N\O)c(-c2ccncc2)n1` are 1.14 and 0.942.
With `Cc1cc(C(N)=O)ccc1-n1c(CCC(=O)O)ccc1-c1ccc(-n2ccnc2)cc1`, the fractional viability by setting is: (2uM) 0.877; (10uM) 0.84.
The like results for `C=CC(=O)Nc1cccc(Sc2nc(Nc3ccc(N4CCN(C)CC4)cc3)ncc2Cl)c1` were, in that order, 1.31 and 0.1.
For the compound `CN(C)C(=O)c1ccc(S(=O)(=O)c2ccc(NC(=O)[C@@](C)(O)C(F)(F)F)c(Cl)c2)cc1`, the fractional viability amounted to 0.83 (2uM) and 0.753 (10uM).
As to `Oc1nc(-c2ccc(C(F)(F)F)cc2)nc2c1CSCC2`, the fractional viability reads like this: (2uM) 1.13; (10uM) 0.683.
The like results for `O=C(O)CCNC(=O)c1ccccc1` [Betamipron] were, in that order, 1.14 and 0.982.
In the case of `CC(C)n1cnc2c(NCCc3ccc(O)cc3)nc(-c3csc4ccccc34)nc21` [StemRegenin 1 (SR1)], the fractional viability is, setting by setting: (2uM) 1.1; (10uM) 0.769.
Consider `CCOC(=O)c1ccc(NC2CCCCC2)c(N)c1` [Ferrostatin-1 (Fer-1)], for which the fractional viability is, setting by setting: (2uM) 1.03; (10uM) 0.934.
Regarding `C[C@H](Nc1ncnc2[nH]cnc12)c1cc2ccc(F)cc2nc1-c1ccccn1`, the fractional viability is, setting by setting: (2uM) 0.879; (10uM) 0.836.
On to `Cc1ccc(-c2c(-c3nn(C)c4ncnc(N5CC[C@H](N6CCCCC6)C5)c34)cnn2C)cc1`, for which the fractional viability is, setting by setting: (2uM) 0.983; (10uM) 1.09.
The corresponding values for `c1ccc(Cn2c(-c3ccc(OC[C@H](C4CCNCC4)n4c(-c5ccccc5)nc5ccccc54)cc3)nc3ccccc32)cc1` [Deltarasin] are 1.14 and 0.0644.
For the compound `CN(C)CCOc1ccc(-c2nc(-c3ccncc3)c(-c3ccc4c(c3)CC/C4=N\O)[nH]2)cc1`, the fractional viability reads like this: (2uM) 0.833; (10uM) 0.0595.
`Nc1cccc2c1CN(C1CCC(=O)NC1=O)C2=O` (stereo not given) [Lenalidomide (CC-5013)]: the fractional viability reads like this: (2uM) 1.14; (10uM) 1.02.
As to `COc1cc2c(NC3CCN(CC4CCCCC4)CC3)nc(N3CCCN(C(C)C)CC3)nc2cc1OCCCN1CCCCC1`, the fractional viability is 0.786 (2uM) and 0.0322 (10uM).
The corresponding values for `CC(C)(C)NCC(O)COc1cccc2c1CCC(=O)N2` (stereo not given) [Carteolol HCl] are 0.973 and 0.93.
Turning to `CN1CCC(CNc2ccc3ncc(-c4cccc(OC(F)(F)F)c4)n3n2)CC1` [SGI-1776 free base], the fractional viability is 0.888 (2uM) and 0.107 (10uM).
Turning to `C=CC[N+]1([C@H]2C[C@H]3[C@@H]4CC[C@H]5C[C@H](O)[C@@H](N6CCOCC6)C[C@]5(C)[C@H]4CC[C@]3(C)[C@H]2OC(C)=O)CCCC1` [Rocuronium Bromide], the fractional viability (2uM) worked out at 1.16 and the fractional viability (10uM) was 1.11.
In the case of `Nc1ccc(-c2ccc3ncc4ccc(=O)n(-c5cccc(C(F)(F)F)c5)c4c3c2)cn1` [Torin 2], the fractional viability by setting is: (2uM) 0.36; (10uM) 0.363.
The corresponding values for `Cn1cc(CNCC2CCN(c3ncc(C(=O)NO)cn3)CC2)c2ccccc21` are 0.224 and 0.19.
On to `C=CC(=O)Nc1cccc(C)c1Nc1ncc2cc(-c3c(Cl)c(OC)cc(OC)c3Cl)ccc2n1`, for which the fractional viability is 0.676 (2uM) and 0.37 (10uM).
The corresponding values for `C=C1/C(=C\C=C2/CCC[C@]3(C)[C@@H]([C@H](C)CCCC(C)(C)O)CC[C@@H]23)C[C@@H](O)C[C@@H]1O` [Calcitriol] are 0.965 and 0.937.
On to `COc1cc2c(cc1OC)CC(=O)N(CCCN(C)C[C@H]1Cc3cc(OC)c(OC)cc31)CC2` [Ivabradine HCl], for which the fractional viability was found to be 1.02 (2uM) and 0.967 (10uM).
The corresponding values for `Cc1ccc(C(=O)N(CCCN)[C@@H](c2nc3cc(Cl)ccc3c(=O)n2Cc2ccccc2)C(C)C)cc1` are 0.71 and 0.309.
With `Nc1nc(Nc2ccc3c(c2)CCC(N2CCCC2)CC3)nn1-c1cc2c(nn1)-c1ccccc1CCC2` (stereo not given), the fractional viability is, setting by setting: (2uM) 0.566; (10uM) 0.0864.
In the case of `CN[C@@H](C)C(=O)N[C@H](C(=O)N1CCC[C@H]1c1nc(C(=O)c2ccc(F)cc2)cs1)C1CCCCC1`, the fractional viability (2uM) was determined as 0.719 and the fractional viability (10uM) was 0.643.
Consider `COc1ccc(CCNCc2ccc(OCc3ccc(Cl)nc3)c(OC)c2)cc1OC`, for which the fractional viability by setting is: (2uM) 1.04; (10uM) 0.914.
